Results published in the OligoGym collection.

Target: MARCH9
Experiment: pooled miR-30 sensor sort-seq; sequence = guide strand
Details: shRNA
Further: reference of the scale not given here.

Row | Sequence | sensor-assay potency score (higher = more potent)
1 | TTGAAGATGCGGTAGACAGAGG | -1.26
2 | ATTTAGGACCTTCCACTGCTGG | -1.22
3 | TGCATCTCCTCCTATGTCCTTG | -0.947

Target: MAST4
Experiment: as above
Details: shRNA

Row | Sequence | sensor-assay potency score (higher = more potent)
4 | TTTGTCCACAGAGTCTTCCTTC | 0.0254
5 | TTTGCTTTTCACCAACAGCGGA | -0.849
6 | TAACTGATGCAACTTCTCCTGG | -0.165
7 | TTCTGTGCTTTCTAATCGCTGC | 0.164
8 | TAGGTAGTAAAATTCTTCCGGA | 0.168
9 | TTTCTTTCGGAGGTAATCGATG | -1.18
10 | TTGCTTTTCACCAACAGCGGAC | -0.756
11 | TTGCTAATCAATTTAATCGTTT | -0.519
12 | TTCACATCGGAGAAGCTCCTTG | -0.392
13 | TATACTTCAGTGATTTTCCAGG | -0.751
14 | TTGCCTATTAAGCTTTTCCGGT | -0.995
15 | TTGGCCTTCAGCTTGTCGCGGT | 0.119

Target: MATR3
Experiment: as above
Details: shRNA

Row | Sequence | sensor-assay potency score (higher = more potent)
16 | TTTCTCACCATCTTCACCGGAC | -0.137
17 | TTGAACTCTCAGTCTTCTGGGA | 0.368
18 | TATTCTTTGCAACTTCTTCATT | -0.992
19 | TTCGGTTGAACTCTCAGTCTTC | 0.606
20 | TTGATCAAACTTCTGATCTGGC | 0.816
21 | TTGTGTAATAATCCACTGCGGC | -0.905
22 | TTCTTGTTCTTTACCTTCGGTT | -0.715
23 | TAAGCTTTTTCTTTGCTGCTGC | 0.692
24 | TTGCTTTTGATCAAACTTCTGA | -0.275
25 | TTCACTTGTATCTTTGTTGGGA | 0.73
26 | TTTCTCAGACAGGTCAACCTTC | 0.61
27 | TATACCAACAGGAACATTGGGC | 0.454

Target: MBD3
Experiment: as above
Details: shRNA

Row | Sequence | sensor-assay potency score (higher = more potent)
28 | TAATCTTGGTCACCGGCTGCTT | -0.615
29 | TTCTTCTCCCAGAAGAGCTGGC | -0.362
30 | TCGTCGGTCACCATGAAGGCTT | -0.866
31 | TTGCTCATCAGCATCTTGCCCG | -0.234
32 | ATCTTGCTCATCAGCATCTTGC | -1.63
33 | TCGTCGTCGTCCTCAGCGCAGG | -1.74
34 | TTGAAGATGGACGCCGTCTGGC | -0.445
35 | TTGGGGAGGTCCATGGTCTTGA | -0.977
36 | TTGCTGCGGAACTTCTTCCCGC | -0.815
37 | TTGGTAATCTTGGTCACCGGCT | -0.729
38 | ATCAGCATCTTGCCCGTGCGGA | -0.991
39 | TCGCTCTTGACCTTGTTGCTGG | -0.788
